Data published in PubChem BioAssay AID686978 (National Center for Advancing Translational Sciences (NCATS), 2013).
Among all 420,000 compounds or so, about 64,000 (15%) were called active. Roughly 27% stayed inconclusive and do not appear here. Only a sample is shown. A number with no mark means an inactive call. Calls come from the whole dose curve; as a rule, active = well fitted inhibition curve with a large enough effect; inconclusive = small, poorly fitted or top-dose-only effect; inactive = flat fitted curve, though single readings scatter. Peptide text beside a SMILES is read from it.

Test: qHTS for Inhibitors of human tyrosyl-DNA phosphodiesterase 1 (TDP1): qHTS in cells in absence of CPT; note: nearly all actives have a fitted effect of over 55% in size
Settings: DT40 Tdp1-/- hTDP1 cells, no CPT, ATP luminescence, 48 h; activity change, negative = growth inhibition: at 46.2 µM (top of the series)
How it was run: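 DT40 Tdp1-/-;hTDP1 cells, no CPT (DMSO vehicle only), 400 cells/well; compounds pin-transferred; ≥48 hr, 37 °C; CellTiter-Glo 30 min RT dark, luminescence read.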
% is set by controls: 0 for no effect and ±100 for the full control effect; potency is the fitted concentration of half-maximal effect.

In order of falling “activity change, negative = growth inhibition” value:
1. COc1ccc(NC(=O)CCS(=O)(=O)c2cc3c(cc2Cl)NC(=O)CO3)cc1OC  15.1%
2. COc1ncnc2c1ncn2CCCNCCN1CCOCC1  12.5%
3. Cc1ccc(/C=C/C(=O)OCC(=O)Nc2cccnc2Cl)cc1  6.96%
4. C/C(Cc1ccccc1)=N\NC(=O)CNC(=O)c1ccccc1Cl  6.63%
5. CCOCCOC(=O)C1=C(C)NC(=O)NC1c1ccc2c(c1)OCO2 (stereo not given)  5.25%
6. O=C(O)c1ccccc1-c1ccccc1C(=O)Nc1nccs1  3.73%
7. CCOC(=O)COc1ccc(Cl)cc1C1NC(=O)NC(C)=C1C(C)=O (stereo not given)  3.59%
8. NC(=O)C1CCN(C(=O)COc2ccc3c4c(c(=O)oc3c2)CCC4)CC1  3.58%
9. Cc1nc2sc(C(c3ccco3)N3CCC4(CC3)OCCO4)c(O)n2n1 (stereo not given)  1.96%
10. Cc1nc2ccccn2c(=O)c1NC(=O)c1cccs1  0.66%
11. CCC(C)N(C(=O)Cn1nc(C)c([N+](=O)[O-])c1C)C1CCS(=O)(=O)C1 (stereo not given)  -0.177%
12. Nn1c(SCC(=O)Nc2nccs2)nnc1-c1ccco1  -0.464%
13. O=C(C1CC(=O)N(c2ccc(Br)cc2)C1)N1CCCC1 (stereo not given)  -3.38%
14. CCOC(=O)C1=C(COC(=O)[C@H](C)NS(=O)(=O)c2ccccc2F)NC(=O)NC1C (stereo not given in full)  -3.81%
15. CC(=O)NC(C(=O)NCC(N)=O)C(C)C (stereo not given) (HELM PEPTIDE1{[ac].[CC(C)C(N[*:1])C(=O)[*:2]].G.[am]}$$$$V2.0)  -3.83%
16. CCOC(=O)c1sc(-c2cccc([N+](=O)[O-])c2)cc1N  -5.43%
17. Cc1ccnc2nc(C(=O)OCC(=O)N(CC(C)C)CC(C)C)nn12  -5.82%
18. CCOC(=O)Cn1c(=O)oc2cc(S(=O)(=O)NCC3CCCO3)ccc21 (stereo not given)  -6.29%
19. Cc1nn(-c2ccccc2)c(NC(=O)c2cccs2)c(-c2ccc(Cl)cc2)c1=O  -7.27%
20. CCOC(=O)C1=C(c2ccccc2)NC(=O)NC1c1cc(OC)c(OC)cc1OC (stereo not given)  -9.62%
21. Nc1cc(=O)n(Cc2ccccc2)c(=O)n1Cc1ccccc1  -9.87%
22. Cc1nccn1CCCNC(=O)CC1C(=O)NCCN1Cc1ccc(Cl)c(F)c1 (stereo not given)  -10.3%
23. COC(=O)C1=C(C(=O)c2ccc(C)cc2)C(c2ccccc2)n2nnnc2N1 (stereo not given)  -11.2%
24. CC1CCCCC1NC(=O)CCS(=O)(=O)c1cccc2nonc12 (stereo not given)  -13.7%
25. COc1cc(OC)c(-n2c(C)cc(C=O)c2C)cc1Cl  -14.2%
26. O=C(COc1ccc2oc3c(c2c1)CCCC3)Nc1ccccn1  -15.6%
27. CCc1ccc(N2CC(C(=O)N3CCCCCC3)CC2=O)cc1 (stereo not given)  -15.7%
28. Cc1ccc(-n2c(SCC(=O)N3CCC(C(=O)O)CC3)nc3ccccc3c2=O)cc1C  -17.9%
29. O=C(NCc1cccnc1)C12CC3CC(CC(C3)C1)C2  -20.2%
30. CSc1ccc(Cl)c(C(=O)OCC(=O)N2CCNC2=O)c1  -20.3%
31. CC1=NN(c2cccc(Cl)c2)C(=O)C12CC(C)=C(C)CS2 (stereo not given)  -20.8%
32. COc1ccc(CCNC(=O)CC2SC(=Nc3cc(C)cc(C)c3)NC2=O)cc1OC (stereo not given)  -23.3%
33. COc1ccc([C@H]2CC(=O)C[C@@H](CCn3cc(CC4CCCC4)nn3)O2)cc1  -23.7%
34. O=C1c2cccnc2C(Nc2ccc(S(=O)(=O)N3CCCCCC3)cc2)N1Cc1ccccc1 (stereo not given)  -25.2%
35. CC(C)C(C)(C#N)NC(=O)CSc1nncn1-c1ccccc1 (stereo not given)  -26.6%
36. CCOC(=O)C1=C(CSc2nccn2C)NC(=O)NC1c1ccc(OC)cc1 (stereo not given)  -27.7%
37. Cn1c(=O)c2sccc2n2c(CCC(=O)NCc3ccccc3Cl)nnc12  -28.7%
38. COc1cccc(CCNC(=O)c2cccc(NC(=O)C3=C(C)OCCS3)c2)c1  -62.7%

With Cc1ccc(-n2c(=O)c(C#N)cc3c(=O)n4ccccc4nc32)cc1C the Potency was 23.1 µM (active).
With Cc1[nH]n(-c2cccc(Cl)c2)c(=O)c1-c1ccc(Cl)cc1 the Potency was 16.4 µM (active).
With CC1CCCCN1CC(=O)N1CCCc2c1c(=O)oc1ccc(OCc3ccccc3)cc21 (stereo not given) the Potency was 4.61 µM (active).
With CCOC(=O)C1=C(CN2CCCCCC2)NC(=O)NC1c1cccc([N+](=O)[O-])c1 (stereo not given) the Potency was 20.6 µM (active).
In the case of CCOC(=O)C1=C(CN2CCc3ccccc32)NC(=O)NC1c1cc(C)ccc1C (stereo not given), the Potency is reported as 12.6 µM (active).
For CCOC(=O)C1=C(CNC2CCCCC2)NC(=O)NC1c1cc(C)ccc1C (stereo not given), the Potency was 20.6 µM (active).
In the case of CN1/C(=C\C=C2\N=C(c3ccc(F)cc3)OC2=O)C(C)(C)c2ccccc21, the Potency is reported as 23.1 µM (active).
In the case of COc1ccc(-c2ccc(CN3C(CC(C)C)C(=O)N(Cc4cn(CC5CCCCC5)nn4)CCS3(=O)=O)cc2)cn1 (stereo not given), the Potency is reported as 18.4 µM (active).
In the case of COc1ccc(-c2ccc(CN3C(CC(C)C)C(=O)N(Cc4cn(CC5CCCCC5)nn4)CCS3(=O)=O)cc2)cc1 (stereo not given), the Potency is reported as 9.2 µM (active).
In the case of COc1ccc(-c2ccc(CN3C(C(C)C)C(=O)N(Cc4cn(CC5CCCCC5)nn4)CCS3(=O)=O)cc2)cn1 (stereo not given), the Potency is reported as 23.1 µM (active).
With Cc1ccc(N2CC(C(=O)N3CCC4(CC3)CC(=O)c3ccccc3O4)CC2=O)cc1C (stereo not given) the Potency was 14.6 µM (active).
For CC(C)Cc1ccc(C(C)C(=N)N)cc1 (stereo not given), the Potency was 6.51 µM (active).
